Experimental data from PubChem BioAssay AID1490 (National Center for Advancing Translational Sciences (NCATS), 2009).
Values joined by “and” are separate entries in the source; they are usually repeats but may differ in a detail not shown here. Identical values can stand only once. Hit rate of the full screen: of about 310,000 compounds, about 11,000 (3.5%) were called active. Another 4% or so got no clear call; they are omitted. Calls come from the whole dose curve; as a rule, active = well fitted inhibition curve with a large enough effect; inconclusive = small, poorly fitted or top-dose-only effect, or another doubt; inactive = no such curve, though single readings can be large or run the other way. The full list was thinned out, with actives kept by preference.

Target: 4'-phosphopantetheinyl transferase ffp (Bacillus subtilis) (UniProt Q9F4F7)
Assay: qHTS Assay for Inhibitors of Bacillus subtilis Sfp phosphopantetheinyl transferase (PPTase);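 note: the enzyme is Sfp with the accession as filed and its product quenches rhodamine fluorescence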;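 for Largest response in the series, negative = inhibition: 0% = enzyme reaction without inhibitor and -100% = no enzyme wells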
Details: Biochemical Sfp PPTase activity
Procedure, shortened: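 Reaction rates are the 30-min fluorescence difference (ex 525, em 598 nm) in wells containing 15 nM Sfp, 5 uM rhodamine-CoA and 12.5 uM BHQ-2-YbbR at pH 7.6 with 10 mM MgCl2.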
Potency is the fitted concentration of half-maximal effect.

Largest response in the series, negative = inhibition, inactive:
O=C(c1cc2ccccc2o1)N1CCN(Cc2ccccc2)CC1 8.96% and -10.3%
O=C(Nc1cc(-c2nc3ncccc3o2)ccc1Cl)c1ccco1 0.0878%
COC1=C/C(=C/c2c(N)n3nc(CC(=O)N4CCOCC4)sc3nc2=O)C=CC1=O -2.99%
Cc1cccc(C(=O)NC(=S)N(C)C2CCCCC2)c1 17.9%
Cc1c(Cl)cccc1NC(=S)NCc1ccc2c(c1)OCO2 0.527%
Cc1cc(NC(=O)CCC(=O)N(CC(=O)NCC2CCCO2)c2ccccc2)no1 (stereo not drawn) -5.59%
Oc1ccccc1CN1CCN(C(c2ccccc2)c2ccccc2)CC1 -13.4%
CCN1C(=O)/C(=c2\s/c(=C3\Sc4ccccc4N3C)c(=O)n2C)N(C)C1=S 1.11%
Cc1cc(N(C)C)nc(Cl)n1 -4.8%
FC(F)(F)Oc1ccc(NC(=S)NCc2ccccc2)cc1 7.74%
CN(C)/C=C1/C(=O)Nc2ccccc21 -6.73%
COC(=O)c1ccc(OCC(=O)NC(C)(C)C)cc1 -10.7%
COc1ccc(/C=C2\SC(=S)N(CCC(=O)Nc3cccc(C(=O)O)c3)C2=O)cc1OC -8.44%
O=C(Nc1ccccc1)O/N=C1\CCCCC1c1ccc([N+](=O)[O-])cc1[N+](=O)[O-] (stereo not drawn) -6.23%
CCOC(=O)N1CCN(S(=O)(=O)c2ccc(-n3cnnn3)cc2)CC1 6.31%
CCCCN(CC)C(=O)C1CCCN(S(=O)(=O)c2cccc3nsnc23)C1 (stereo not drawn) 17.1%
Cc1cc(C)cc(NC(=S)NCCCN2CCOCC2)c1 3.01%
CSc1nc2ccccc2c(=O)n1Cc1ccc(F)cc1 -16.2%
COC(=O)c1cc(S(=O)(=O)NCC2CCN(Cc3ccc(Cl)cc3)CC2)cn1C 11.4%
CC(C)N1CCc2c(sc(NC(=O)Cc3ccccc3)c2C#N)C1 11.3%
c1nc(COc2nsnc2N2CCOCC2)cs1 0.0907%
Nc1nonc1-n1nnc(C(=O)N/N=C\c2ccncc2)c1CN1CCCCC1 21.3%
O=C(Oc1ccccc1Cl)c1ccc(N2CCOCC2)c([N+](=O)[O-])c1 -20.5%
COC(=O)c1[nH]c2cccc(C)c2c1NC(=O)CN1CCCc2ccccc21 -4.7%
CCOC(=O)Cc1csc(NC(=O)CSc2ccc(Br)cc2)n1 11.6%
Cc1cccc(N2C(=O)CC(SC(N)=Nc3ccccc3)C2=O)c1 (stereo not drawn) 10.8%
COC(=O)[C@@H]1CC2=CC(=O)CC[C@]2(C)[C@@]23O[C@@H]2C[C@@]2(C)[C@@H](CC[C@@]24CCC(=O)O4)[C@H]13 10%
Cc1sc2nc(SCCO)n(-c3ccccc3)c(=O)c2c1C 27.7%
CN(C)CCN(Cc1ccccc1)S(=O)(=O)c1csc(C(N)=O)c1 4.81%
COc1ccc(C)cc1NC(=O)CN(C)S(=O)(=O)c1ccc2c(c1)n(C)c(=O)c(=O)n2C 13.5%
COc1ccc(C(=O)CSc2nnc(COc3ccccc3)n2Cc2ccco2)cc1 -23.6%
COc1ccc(C2(C#N)CCC(C(=O)O)CC2)cc1OC1CCCC1 (stereo not drawn) 3.3%
O=C1/C(=C/c2ccc3c(c2)OCO3)Oc2cc(OCC(=O)N3CC(O)C[C@H]3C(=O)O)ccc21 (stereo partly drawn) 2.62%
COCc1c(C(=O)N/N=C/C2CC=CCC2)nnn1-c1nonc1N (stereo not drawn) -0.608%
CCOc1ccccc1CN1CCN(C2CCC2)CC1CCO (stereo not drawn) 17.6%
Cc1ccc(C)c(OCCC(=O)OCC(=O)N2CCN(c3ccccc3)CC2)c1 -6.17%
CCCC(=O)N1CCC(CCC(=O)NC2CC2)CC1 11.2%
COc1ccccc1C(=O)Nn1cnnc1 6.61%

Potency, active:
CCOC(=O)c1sc(=S)n2c1[nH]c(=O)c1ccc(C(=O)OC)cc12 15.8 µM
O=C(/C=C/c1ccco1)Nc1cccc(-c2nc3ccccc3[nH]2)c1 25.1 µM
CCCCn1c(SCC(=O)NCC2CCCO2)nc2ccc(N3CCOCC3)cc2c1=O (stereo not drawn) 39.8 µM
Clc1ccccc1CSc1nnc(-c2ccco2)c(-c2ccco2)n1 20 µM
COc1ccccc1NC(=O)c1ccc(N2CC3CC(C2)c2cccc(=O)n2C3)c(NC(=O)c2cccnc2)c1 (stereo not drawn) 31.6 µM
NC(N)=N/N=C/c1ccc(OCc2ccc(Cl)cc2Cl)cc1 31.6 µM
CCOC(=O)c1sc(=S)n(-c2cccc(OC)c2)c1N 39.8 µM
COc1ccc(OCc2nnc3n2N=C(c2ccccc2)C(CC(=O)O)S3)cc1 (stereo not drawn) 4.47 µM
CN(Cc1ccco1)c1ncncc1-c1ccoc1 79.4 µM
COc1ccccc1-n1c(=S)[nH]c2c(sc(=S)n2-c2ccc(C)cc2C)c1=O 50.1 µM
